The full data set covers some 7,900 targets. This sample favours those with a hit. About 0.6% of all pairs of compound and target were hits.
Key:
Assay in all cases: log2 fold change, soluble protein after heating vs DMSO (PISA); higher = thermal stabilisation; K562 cells, 10 uM, 30 min; active = over 0.2 and 3.5 SD of the protein, either way, in both replicates (recomputed)
[1] = compound: C1=CC=C(C=C1)[C@H](COC2=CC3=C(C=C2)NC(=O)N3)NC(=O)C4=CC=CN(C4=O)CC5=CC(=C(C=C5)F)F
Summary of the method: (§1)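 Soluble protein was quantified by TMTpro 16plex LC-MS/MS after channel sums were equalised. It was obtained as the supernatant after 21,000xg for 90 min from pooled aliquots of K562 cells (2×10^6 cells/mL, 10 μM compound, 30 min) heated for 3 min across 48°C-58°C and extracted in PBS with 0.5% NP-40 at 4°C. Thermal stability values are relative to control samples and come from duplicates. They are given as log2 fold changes.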

[2] = compound: CC1=C(SC2=C1C(=N[C@H](C3=NN=C(N32)C)CC(=O)N)C4=CC=C(C=C4)Cl)C
Summary of the method: as §1

[3] = compound: CC1=C2C(=CC=C1)N=C(N(C2=O)C3=CC=CC=C3C)CN4C=NC5=C(N=CN=C54)N
Summary of the method: as §1

[4] = compound: Cc1sc2c(c1C)C(c1ccc(Cl)cc1)=N[C@@H](CC(=O)OC(C)(C)C)c1nnc(C)n1-2
Summary of the method: as §1

[5] = compound: c1ccc([C@@H]2C[C@H]2NC2CCNCC2)cc1
Summary of the method: as §1

Measured: log2 fold change

CNOT1 (UniProt A5YKK6)
Chain of UniProt A5YKK6 (A5YKK6 whole entry, looked up): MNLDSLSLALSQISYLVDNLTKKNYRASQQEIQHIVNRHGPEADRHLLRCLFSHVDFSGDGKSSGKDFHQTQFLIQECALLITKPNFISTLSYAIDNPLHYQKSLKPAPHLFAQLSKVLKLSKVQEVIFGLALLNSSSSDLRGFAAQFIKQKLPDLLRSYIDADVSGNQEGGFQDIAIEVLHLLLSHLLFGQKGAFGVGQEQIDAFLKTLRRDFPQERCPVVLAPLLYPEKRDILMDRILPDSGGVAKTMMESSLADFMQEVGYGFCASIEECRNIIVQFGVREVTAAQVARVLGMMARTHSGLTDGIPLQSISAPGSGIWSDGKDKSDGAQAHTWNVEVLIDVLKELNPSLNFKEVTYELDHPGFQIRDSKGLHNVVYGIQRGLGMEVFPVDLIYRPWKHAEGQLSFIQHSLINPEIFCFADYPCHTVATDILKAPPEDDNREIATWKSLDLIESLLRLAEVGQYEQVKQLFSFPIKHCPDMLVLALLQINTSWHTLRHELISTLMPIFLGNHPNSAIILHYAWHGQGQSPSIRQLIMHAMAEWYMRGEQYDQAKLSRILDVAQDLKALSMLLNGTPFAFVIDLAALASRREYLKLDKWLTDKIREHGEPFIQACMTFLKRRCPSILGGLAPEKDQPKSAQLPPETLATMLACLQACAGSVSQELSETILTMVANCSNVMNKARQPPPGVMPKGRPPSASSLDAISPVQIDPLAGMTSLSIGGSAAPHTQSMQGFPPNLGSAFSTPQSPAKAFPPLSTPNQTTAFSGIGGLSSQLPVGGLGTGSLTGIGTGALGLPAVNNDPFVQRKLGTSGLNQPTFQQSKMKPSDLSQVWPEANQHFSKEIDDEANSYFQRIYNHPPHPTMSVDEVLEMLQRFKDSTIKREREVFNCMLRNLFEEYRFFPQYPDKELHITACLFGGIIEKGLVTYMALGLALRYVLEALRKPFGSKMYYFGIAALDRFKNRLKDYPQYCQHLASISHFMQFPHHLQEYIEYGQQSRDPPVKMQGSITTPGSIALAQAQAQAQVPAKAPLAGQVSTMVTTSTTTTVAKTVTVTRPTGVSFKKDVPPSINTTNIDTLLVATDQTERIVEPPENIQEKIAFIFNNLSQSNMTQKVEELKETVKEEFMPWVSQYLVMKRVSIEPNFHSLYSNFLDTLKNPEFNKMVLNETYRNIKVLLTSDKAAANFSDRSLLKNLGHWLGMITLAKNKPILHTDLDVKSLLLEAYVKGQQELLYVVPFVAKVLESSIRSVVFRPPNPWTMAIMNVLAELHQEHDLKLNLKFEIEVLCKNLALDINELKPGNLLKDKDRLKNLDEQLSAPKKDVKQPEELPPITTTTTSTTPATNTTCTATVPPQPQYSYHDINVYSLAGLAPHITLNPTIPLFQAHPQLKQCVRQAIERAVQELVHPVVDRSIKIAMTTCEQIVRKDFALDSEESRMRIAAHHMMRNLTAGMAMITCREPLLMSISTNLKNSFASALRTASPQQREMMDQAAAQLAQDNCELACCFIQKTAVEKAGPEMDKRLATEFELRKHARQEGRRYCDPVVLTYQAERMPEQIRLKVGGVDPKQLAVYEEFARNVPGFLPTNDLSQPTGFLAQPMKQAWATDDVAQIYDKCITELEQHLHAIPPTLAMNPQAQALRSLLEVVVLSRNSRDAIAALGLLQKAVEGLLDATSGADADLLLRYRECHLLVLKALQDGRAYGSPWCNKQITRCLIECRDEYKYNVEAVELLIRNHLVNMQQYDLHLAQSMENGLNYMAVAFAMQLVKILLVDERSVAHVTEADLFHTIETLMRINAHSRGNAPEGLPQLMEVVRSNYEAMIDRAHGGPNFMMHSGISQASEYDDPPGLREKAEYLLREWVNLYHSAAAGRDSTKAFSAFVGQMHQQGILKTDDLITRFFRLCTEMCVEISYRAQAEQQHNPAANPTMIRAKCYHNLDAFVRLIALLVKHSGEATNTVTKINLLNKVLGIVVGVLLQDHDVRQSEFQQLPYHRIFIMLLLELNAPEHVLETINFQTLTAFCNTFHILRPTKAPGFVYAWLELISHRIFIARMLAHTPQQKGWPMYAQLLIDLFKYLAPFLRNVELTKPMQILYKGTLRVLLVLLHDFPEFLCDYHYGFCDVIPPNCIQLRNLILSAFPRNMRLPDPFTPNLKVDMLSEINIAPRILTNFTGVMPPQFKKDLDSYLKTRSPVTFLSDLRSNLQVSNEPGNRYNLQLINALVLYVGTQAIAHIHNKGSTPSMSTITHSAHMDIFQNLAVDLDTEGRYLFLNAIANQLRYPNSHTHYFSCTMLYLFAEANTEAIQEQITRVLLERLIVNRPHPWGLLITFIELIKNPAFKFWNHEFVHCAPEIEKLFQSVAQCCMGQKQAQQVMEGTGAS
inactive: [1] -0.02 | [2] 0.021 | [3] 0.031 | [4] -0.017 | [5] -0.021

CLUH, A0A494C0R8
inactive: [1] -0.121 | [2] -0.004 | [3] 0.025 | [4] 0.152 | [5] 0.096

CCDC82 (UniProt Q8N4S0)
inactive: [1] -0.018 | [2] 0.056 | [3] 0.033 | [4] 0.043 | [5] 0.004

CDK5RAP1 (UniProt Q96SZ6)
inactive: [1] 0.056 | [2] 0.029 | [3] 0.149 | [4] 0.028 | [5] -0.023

CKS1B (UniProt P61024)
inactive: [1] -0.004 | [2] 0.056 | [3] 0.024 | [4] -0.067 | [5] -0.02

CEMIP2 (UniProt Q9UHN6)
inactive: [1] -0.03 | [2] -0.017 | [3] 0.08 | [4] -0.04 | [5] 0.081

CLCN3 (UniProt P51790)
inactive: [1] 0.01 | [2] 0.025 | [3] 0.064 | [4] -0.107 | [5] 0.056

CLPP (UniProt Q16740)
inactive: [1] 0.037 | [2] 0.153 | [3] 0.093 | [4] -0.124 | [5] 0.008

C9orf64 (UniProt Q5T6V5)
inactive: [1] -0.15 | [2] 0.054 | [3] 0.097 | [4] 0.052 | [5] -0.066

CD63 (UniProt P08962)
Chain of UniProt P08962 (P08962 whole entry, looked up): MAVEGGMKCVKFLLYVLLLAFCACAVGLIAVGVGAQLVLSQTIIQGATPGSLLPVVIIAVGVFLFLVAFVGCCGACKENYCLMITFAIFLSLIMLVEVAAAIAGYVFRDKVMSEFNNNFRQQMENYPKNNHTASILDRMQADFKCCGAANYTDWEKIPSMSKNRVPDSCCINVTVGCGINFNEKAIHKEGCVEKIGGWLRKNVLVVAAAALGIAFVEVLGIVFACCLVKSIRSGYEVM
inactive: [1] 0.041 | [2] 0.02 | [3] -0.008 | [4] 0.009 | [5] 0.035

CLTB (UniProt P09497)
inactive: [1] 0.021 | [2] -0.01 | [3] -0.016 | [4] -0.01 | [5] -0.02

COA6 isoform 2 (UniProt Q5JTJ3)
Chain of UniProt Q5JTJ3 (Q5JTJ3 whole entry, looked up): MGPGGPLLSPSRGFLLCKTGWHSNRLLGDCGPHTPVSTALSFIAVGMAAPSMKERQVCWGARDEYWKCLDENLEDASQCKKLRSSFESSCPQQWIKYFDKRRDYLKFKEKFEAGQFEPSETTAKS
inactive: [1] 0.06 | [2] 0.08 | [3] 0.038 | [4] -0.06 | [5] -0.015

CHST11 (UniProt Q9NPF2)
inactive: [1] 0.018 | [2] -0.061 | [3] 0.055 | [4] 0.007 | [5] -0.139

COCH (UniProt O43405)
inactive: [1] 0.006 | [2] 0.061 | [3] -0.193 | [4] 0.144 | [5] 0.006

CPSF1 (UniProt Q10570)
inactive: [1] -0.012 | [2] -0.049 | [3] -0.017 | [4] 0.132 | [5] 0.006

CHEK1 (UniProt O14757)
inactive: [1] 0.006 | [2] 0.065 | [3] 0.087 | [4] 0.025 | [5] 0.01

CRKL (UniProt P46109)
inactive: [1] 0.01 | [2] 0.041 | [3] 0.032 | [4] 0.016 | [5] -0.002

CCAR1 (UniProt Q8IX12)
Chain of UniProt Q8IX12 (Q8IX12 whole entry, looked up): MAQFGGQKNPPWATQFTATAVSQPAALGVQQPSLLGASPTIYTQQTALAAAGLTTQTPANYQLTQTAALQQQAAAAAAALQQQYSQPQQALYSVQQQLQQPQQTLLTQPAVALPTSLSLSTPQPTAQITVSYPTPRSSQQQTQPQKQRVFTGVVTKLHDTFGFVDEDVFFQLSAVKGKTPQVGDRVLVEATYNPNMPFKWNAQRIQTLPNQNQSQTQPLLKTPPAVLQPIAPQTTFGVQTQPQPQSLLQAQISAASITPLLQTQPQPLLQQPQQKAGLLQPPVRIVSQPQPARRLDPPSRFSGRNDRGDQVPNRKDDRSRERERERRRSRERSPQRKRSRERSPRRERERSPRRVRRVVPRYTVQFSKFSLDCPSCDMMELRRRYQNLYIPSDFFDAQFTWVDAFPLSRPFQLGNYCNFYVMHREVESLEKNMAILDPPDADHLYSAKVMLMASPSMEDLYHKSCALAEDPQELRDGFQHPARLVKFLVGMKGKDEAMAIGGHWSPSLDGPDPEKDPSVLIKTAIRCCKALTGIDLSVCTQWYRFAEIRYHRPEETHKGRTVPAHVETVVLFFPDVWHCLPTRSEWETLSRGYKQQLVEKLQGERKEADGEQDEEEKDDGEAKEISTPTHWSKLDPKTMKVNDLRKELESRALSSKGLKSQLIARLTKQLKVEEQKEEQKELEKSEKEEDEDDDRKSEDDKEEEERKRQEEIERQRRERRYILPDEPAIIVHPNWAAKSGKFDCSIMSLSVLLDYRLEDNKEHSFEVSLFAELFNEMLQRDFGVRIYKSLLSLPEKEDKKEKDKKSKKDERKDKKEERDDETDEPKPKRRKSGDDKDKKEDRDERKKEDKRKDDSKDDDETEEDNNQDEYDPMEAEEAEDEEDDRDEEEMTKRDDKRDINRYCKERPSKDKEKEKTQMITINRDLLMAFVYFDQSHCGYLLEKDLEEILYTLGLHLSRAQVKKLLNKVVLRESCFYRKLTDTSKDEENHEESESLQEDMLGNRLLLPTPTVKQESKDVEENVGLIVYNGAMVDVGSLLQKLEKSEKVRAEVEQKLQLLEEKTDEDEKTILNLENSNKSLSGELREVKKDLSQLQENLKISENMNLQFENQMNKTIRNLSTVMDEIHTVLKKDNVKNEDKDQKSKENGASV
inactive: [1] -0.129 | [2] 0.061 | [3] 0.043 | [4] 0.044 | [5] -0.043

CCNK isoform 4 (UniProt O75909)
Chain of UniProt O75909 (O75909 whole entry, looked up): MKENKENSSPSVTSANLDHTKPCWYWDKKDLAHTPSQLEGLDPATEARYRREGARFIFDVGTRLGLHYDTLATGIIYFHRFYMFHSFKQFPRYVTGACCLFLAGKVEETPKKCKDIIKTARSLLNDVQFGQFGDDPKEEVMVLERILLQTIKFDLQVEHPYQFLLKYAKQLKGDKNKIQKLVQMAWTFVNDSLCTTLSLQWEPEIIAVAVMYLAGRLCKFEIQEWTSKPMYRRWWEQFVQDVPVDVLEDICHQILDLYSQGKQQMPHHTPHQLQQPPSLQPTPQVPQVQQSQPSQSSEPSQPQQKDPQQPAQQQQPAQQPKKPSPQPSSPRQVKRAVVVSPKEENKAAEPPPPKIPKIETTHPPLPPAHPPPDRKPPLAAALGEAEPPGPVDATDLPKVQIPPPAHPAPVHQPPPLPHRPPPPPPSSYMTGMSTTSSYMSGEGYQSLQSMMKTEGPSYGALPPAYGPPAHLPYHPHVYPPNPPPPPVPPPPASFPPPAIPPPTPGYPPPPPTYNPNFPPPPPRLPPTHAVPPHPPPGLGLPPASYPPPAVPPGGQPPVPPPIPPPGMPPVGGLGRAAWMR
inactive: [1] 0.045 | [2] -0.115 | [3] 0.015 | [4] 0.103 | [5] 0.069

C4orf33 (UniProt Q8N1A6)
inactive: [1] -0.041 | [2] 0.176 | [3] 0.066 | [4] 0.024 | [5] -0.003

CIZ1 (UniProt Q9ULV3)
inactive: [1] 0.021 | [2] 0.047 | [3] 0.025 | [4] 0.062 | [5] 0.029

CDK16 isoform 2 (UniProt Q00536)
inactive: [1] -0.009 | [2] 0.026 | [3] 0.043 | [4] -0.014 | [5] -0.074

CDAN1 (UniProt Q8IWY9)
inactive: [1] -0.035 | [2] -0.049 | [3] 0.051 | [4] 0.091 | [5] 0.022

CETN2 (UniProt P41208)
Chain of UniProt P41208 (P41208 whole entry, looked up): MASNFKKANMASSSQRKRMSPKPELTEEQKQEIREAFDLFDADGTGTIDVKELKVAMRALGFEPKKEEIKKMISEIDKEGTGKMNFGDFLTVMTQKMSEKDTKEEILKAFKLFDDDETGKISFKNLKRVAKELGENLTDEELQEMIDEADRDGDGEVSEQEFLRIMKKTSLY
inactive: [1] 0.027 | [2] 0.046 | [3] -0.012 | [4] 0.06 | [5] 0.08

CDC37L1 (UniProt Q7L3B6)
Chain of UniProt Q7L3B6 (Q7L3B6 whole entry, looked up): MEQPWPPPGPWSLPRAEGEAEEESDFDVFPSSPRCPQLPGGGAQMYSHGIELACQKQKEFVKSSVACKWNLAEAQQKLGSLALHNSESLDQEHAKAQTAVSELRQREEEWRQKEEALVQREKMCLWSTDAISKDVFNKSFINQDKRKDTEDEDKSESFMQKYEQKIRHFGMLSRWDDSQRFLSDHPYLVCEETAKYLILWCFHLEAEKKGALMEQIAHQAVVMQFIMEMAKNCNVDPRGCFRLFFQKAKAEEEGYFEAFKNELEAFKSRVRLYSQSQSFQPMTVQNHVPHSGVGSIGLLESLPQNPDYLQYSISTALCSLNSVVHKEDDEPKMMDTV
inactive: [1] -0.009 | [2] 0.026 | [3] 0.087 | [4] 0.337 | [5] 0.02
